Assay outcomes: PubChem BioAssay, National Center for Advancing Translational Sciences (NCATS)
Vaccinia Venus – vaccinia inhibition (Venus reporter); Vaccinia virus Venus reporter expression, fluorescence; AID 720580; hit rate 0.46% among 330,000; Potency, µM (doses to about 36.5 µM), most hits filed as inhibitors; calls by dose curve; tested in A549 cells; also: nearly all actives have a fitted effect of over 30% in size
Vaccinia mCherry – vaccinia inhibition (mCherry reporter); Vaccinia virus mCherry reporter infection, fluorescence; Potency, µM (doses to about 36.5 µM), usual class: inhibitors; hit rate 0.63% among 310,000; calls by dose curve; tested in A549 cells; also: nearly all actives have a fitted effect of over 35% in size
MARV entry inh – Marburg virus entry inhibition; Marburg virus pseudotyped entry inhibition, cell reporter; Potency, µM (titrated, usually from 37.8 µM), most hits filed as inhibitors; hit rate 1.8% among 300,000; calls by dose curve; tested in HEK293 cells
CHX counter-1 – counter-screen for Shiga toxin inhibitors: cycloheximide protein synthesis inhibition; AID 2314; hit rate 12% among 300,000; cell reporter, cycloheximide protein synthesis inhibition counterscreen; max response, %; in the data active = max response mostly above about 13%, no sharp cut-off; inactive = mostly below about 14%; also: read at 38.3 µM for the half of the compounds with a filed dose
LASV entry inh – inhibitors of Lassa virus binding or cell entry; Lassa virus pseudotype entry inhibition, cell reporter; Potency, µM (series often up to 37.9 µM), most hits filed as inhibitors; hit rate 1.2% among 300,000; AID 540256; calls by dose curve; tested in HEK293 cells; also: nearly all actives have a fitted effect of over 50% in size
Shiga inhibitor – inhibitors of Shiga toxin in Vero cells; Vero cells, Shiga toxin protein synthesis inhibition reporter; inhibition, % at 38.7 µM; hit rate 9.2% among 290,000; in the data active = inhibition mostly above about 28%, no sharp cut-off; inactive = mostly below about 43%
CHX counter-2 – counter-screen for Shiga toxin inhibitors: cycloheximide protein synthesis block | hit rate 3% among 510 | Cycloheximide counterscreen, protein synthesis reporter, Shiga toxin assay | shares compounds with Shiga inhibitor | Potency, µM (doses to about 38.3 µM), hits mostly activators; calls by dose curve
G2M arrest HeLa – inducers of G2/M cell cycle arrest in HeLa cells; shares compounds with MARV entry inh; HeLa cell cycle G2/M arrest, Hoechst DNA content imaging; Potency, µM, hits mostly inhibitors; hit rate 60% among 25; AID 2441
WI-38 tox – toxic to WI-38 fibroblasts in PNC inhibitor counter-screen | shares compounds with MARV entry inh | WI-38 normal lung fibroblasts, ATPLite luminescence ATP viability, 24 h | Potency, µM (titrated, usually from 46.1 µM), hits mostly inhibitors | 120 tested, under 10 active
PNC inh conf – confirmation of perinucleolar compartment assembly inhibitors; PC3M PTB-GFP, PNC prevalence imaging, 16 h; shares compounds with MARV entry inh; AID 2730; hit rate 50% among 120; Potency, µM (top dose mostly 46.1 µM), most hits filed as inhibitors
PC3M caspase – PC3M caspase 3/7 activation by PNC inhibitor hits. activity change, positive = activation, % at 46.1 µM. PC3M-GFP caspase 3/7 activation, luminescence, 24 h. 120 tested, under 10 active. shares compounds with MARV entry inh
Each line names hits and unclear results; the compound was inactive in the other large screens (follow-up assays come after a bar, where shown). Many of the other results were omitted from the sample, so hits are more common in it than they were. Unless noted, calls follow the shape of the dose curve; as a rule, active = well fitted curve in the direction sought with a large enough effect; inconclusive = small, poorly fitted or top-dose-only effect, or another doubt; inactive = no such curve, though single readings can be large; an effect the other way counts as inactive or inconclusive.

CC(=O)/C(C#N)=C1\NC(=O)C(Cc2ccc(C)c(C)c2)S1 (centres undefined)	Vaccinia mCherry 16µM, MARV entry inh 0.41µM, LASV entry inh 1.3µM, Shiga inhibitor 34 | CHX counter-2 inactive | WI-38 tox inactive | PNC inh conf 7.9µM | PC3M caspase inactive
Nc1ccc2c(c1)C(=O)C(=O)c1ccccc1-2	Vaccinia Venus 3.5µM, MARV entry inh 5.6µM, LASV entry inh inconclusive (no result: Vaccinia mCherry) | WI-38 tox 28µM | PNC inh conf 20µM | PC3M caspase inactive
O=C1C(=Cc2cccs2)C(=O)c2ccccc21	CHX counter-1 46 | WI-38 tox inactive | PNC inh conf inactive | PC3M caspase inactive
CC(C)N(C(=S)Nc1ccc(S(=O)(=O)N2CCOCC2)cc1)c1ccccc1	none (no result: CHX counter-1, Shiga inhibitor)
CCn1c2ccc(C)cc2c2nnc(SCCN3CCOCC3)nc21	Vaccinia Venus inconclusive, MARV entry inh inconclusive, LASV entry inh inconclusive
CCc1ccc(S(=O)(=O)/N=C2/C=C(Sc3ncn[nH]3)C(=O)c3ccccc32)cc1	Vaccinia Venus 10µM, Vaccinia mCherry inconclusive, MARV entry inh inconclusive, CHX counter-1 19, LASV entry inh 13µM, Shiga inhibitor 49 | WI-38 tox inconclusive | PNC inh conf 28µM | PC3M caspase inactive
Cc1nn(-c2ccccc2)c(Cl)c1/C=N/Nc1ccc(S(=O)(=O)Nc2ccccc2C(=O)O)cc1[N+](=O)[O-]	none
Cc1noc(C)c1NC(=O)Nc1ccc2c(c1)C(=O)N([C@@H](C)CO)C[C@@H](C)[C@H](CN(C)C(=O)Nc1cccc3ccccc13)OCCCC[C@H](C)O2	none (no result: MARV entry inh, CHX counter-1, LASV entry inh, Shiga inhibitor)
Cc1ccccc1Cn1cnc2c(oc3ccccc32)c1=O	none
O=S(=O)(Nc1cc(Sc2cccc3cccnc23)c(O)c2ccccc12)c1ccc(F)cc1	Vaccinia mCherry inconclusive, MARV entry inh 6.5µM, CHX counter-1 24, LASV entry inh 11µM, Shiga inhibitor active | WI-38 tox inconclusive | PNC inh conf inconclusive | PC3M caspase inconclusive
COc1cccc(CNC(=O)c2ccc(C)c(NC3=NC4CS(=O)(=O)CC4S3)c2)c1 (centres undefined)	Shiga inhibitor 11 (no result: MARV entry inh, LASV entry inh) | CHX counter-2 inactive
CCOC(=O)/C(C(=O)Nc1ccc(Br)cc1)=C1/NC(C)(C)Cc2ccccc21	LASV entry inh inconclusive, Shiga inhibitor 45 | CHX counter-2 inconclusive
Cc1cc(SC(C)C(=O)Nc2ncc(Cl)cc2Cl)nc2ccccc12 (centres undefined)	MARV entry inh inconclusive, LASV entry inh 5.8µM | WI-38 tox inactive | PNC inh conf 11µM | PC3M caspase inactive
Cc1ccc2occ(/C=N/NC(=O)c3ccc(O)cc3)c(=O)c2c1	none (no result: Vaccinia Venus, Vaccinia mCherry, MARV entry inh, LASV entry inh)
COc1cc2c(c(OC)c1OC)-c1c(cc(OC)c(OC)c1OC)CC(C)C(C)C2 (centres undefined)	Shiga inhibitor 32 (no result: Vaccinia Venus, Vaccinia mCherry, MARV entry inh, LASV entry inh) | CHX counter-2 inactive
COc1cccc(CNC(=O)c2ccc3c(c2)sc2nc(-c4ccccc4)cn23)c1OC	none (no result: MARV entry inh, CHX counter-1, Shiga inhibitor)
CC(=O)N(C)C1=C(N2CCOCC2)C(=O)c2ccccc2C1=O	MARV entry inh 1.5µM, LASV entry inh 0.58µM (no result: Vaccinia Venus, Vaccinia mCherry) | WI-38 tox inconclusive | PNC inh conf inconclusive | PC3M caspase inconclusive
O=C(CN1C(=O)CCn2nc(-c3ccccc3)cc21)NCc1ccc(F)cc1	none (no result: MARV entry inh, CHX counter-1, Shiga inhibitor)
COc1ccc(C(O)c2nc(-c3ccc(OC)c(OC)c3)cs2)cc1 (centres undefined)	none (no result: MARV entry inh, CHX counter-1, LASV entry inh, Shiga inhibitor)
CC(=O)Nc1cccc(NC(=O)CSc2nc3ccccc3o2)c1	Shiga inhibitor 25 | CHX counter-2 inactive
CC(C)c1ccc2oc(-c3cc(N)ccc3O)nc2c1	LASV entry inh inconclusive (no result: Vaccinia Venus, Vaccinia mCherry)
COC(=O)C1CCN(C(=O)Cc2ccc(OC)c(OC)c2)CC1	MARV entry inh inconclusive
CCCNC1=C(N(C(C)=O)c2cccc(F)c2)C(=O)c2ccccc2C1=O	Vaccinia Venus 13µM, Vaccinia mCherry 14µM, MARV entry inh inconclusive, LASV entry inh inconclusive | WI-38 tox inactive | PNC inh conf inconclusive | PC3M caspase inconclusive
CC(=O)c1ccc(N2CCN(S(=O)(=O)c3ccc4c(c3)CC(C)N4C(C)=O)CC2)cc1 (centres undefined)	MARV entry inh inconclusive, LASV entry inh inconclusive, Shiga inhibitor 34 | CHX counter-2 inactive
CCN(CC)c1nn2c(=O)c(C(=O)NCc3cccc(C)c3)cnc2s1	LASV entry inh inconclusive (no result: MARV entry inh, CHX counter-1, Shiga inhibitor)
O=C1C(=O)c2ccc(-c3ccccc3)cc2-c2ccccc21	MARV entry inh 5.8µM, LASV entry inh inconclusive (no result: Vaccinia Venus, Vaccinia mCherry) | WI-38 tox inconclusive | PNC inh conf 22µM | PC3M caspase inconclusive
COc1cccc(-c2ccc(SCC(=O)NCCc3ccccc3)nn2)c1	none
COc1cc2c(c(OC)c1OC)-c1ccc(OC)c(=O)cc1[C@@H](NC(C)=O)CC2	Vaccinia Venus inconclusive, Vaccinia mCherry inconclusive, MARV entry inh inconclusive, LASV entry inh inconclusive | G2M arrest HeLa 0.02
S=c1[nH]nc(-c2ccc(Cl)cc2Cl)n1Cc1ccccc1	none
O=C(COc1ccccc1[N+](=O)[O-])NCc1cccnc1	none
COCCn1c(SC(C)C(=O)Nc2ncc(Cl)cc2Cl)nc2ccccc21 (centres undefined)	Vaccinia mCherry inconclusive, MARV entry inh 2µM, LASV entry inh 1.4µM | WI-38 tox inactive | PNC inh conf 13µM | PC3M caspase inactive
COc1ccc2nc3sc(C(=O)NCCCN4CCc5ccccc5C4)cc3cc2c1	Vaccinia mCherry inconclusive, MARV entry inh inconclusive, CHX counter-1 28, LASV entry inh inconclusive | WI-38 tox inconclusive | PNC inh conf inactive | PC3M caspase inactive
CN(C)C(=O)COC(=O)c1ccccc1Nc1ccc(SC(F)F)cc1	CHX counter-1 32 (no result: Vaccinia Venus, Vaccinia mCherry, LASV entry inh) | WI-38 tox inactive | PNC inh conf 16µM | PC3M caspase inactive
COc1cc(/C(C)=C/c2ccccc2)c2c(c1)oc1ccccc12	none (no result: MARV entry inh, LASV entry inh)
O=C(O)CSC1=c2ccccc2=NC1c1cccs1 (centres undefined)	none (no result: Vaccinia Venus, Vaccinia mCherry, CHX counter-1, LASV entry inh, Shiga inhibitor)
CC/C(=C(\c1ccccc1)c1ccc(OCCN(C)C)cc1)c1ccccc1	Vaccinia Venus inconclusive, MARV entry inh 3.5µM (no result: CHX counter-1, LASV entry inh, Shiga inhibitor) | G2M arrest HeLa inconclusive
